# Screening data: PubChem BioAssay, several laboratories
# Compounds with a hit are over-represented: about 2.2% of the library has one in this group of screens.
# CRFR2-BP ag: CRF-BP/CRF-R2 complex agonism. HEK293 CRF-R2/CRF-BP, calcium dye fluorescence (FLIPR); percent of saturating CRF peptide response. 0.46% of 350,000 active. activation, % at 13.2 µM;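 active means activation of at least 50%, plus an integration ratio under a set limit after plate pattern correction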;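 further: plate controls were neutral control wells without compound for no effect and CRF at EC100 for full effect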
# CRFR2-BP antag: CRF-BP/CRF-R2 complex antagonism | HEK293 CRF-R2/CRF-BP, CRF-induced calcium fluorescence | inhibition, % at 11.8 µM | 0.59% of 350,000 active;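 active means inhibition of the ligand-induced calcium signal above about 50% at the single tested concentration, limit read from the data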
# cardiac RTF act: increases calcium sensitivity of human cardiac regulated thin filaments. 0.24% of 340,000 active. IANBD-labeled TnC RTF fluorescence at EC20 calcium; 0% EC20 calcium, 100% full calcium. activation, % at 7.2 µM. P19429+P45379. AID 493008;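 active means activation above the mean over all tested compounds plus 3 SD, cut at about 30% in these data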;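 further: rise in fluorescence read as greater calcium sensitivity of cardiac thin filaments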
# Myeloid diff 2: myeloid differentiation induction. ER-HoxA9 myeloid progenitors, lysozyme-GFP differentiation, flow cytometry. AID 624256. calls only at 10 µM. 1% of 360,000 active;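 active means normalized GFP-positive differentiation at or above the plate's own cutoff, the solvent-only control mean plus 3 SD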;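 further: cells exposed to compound for four days before flow analysis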
# RTF Ca sens inh: cardiac RTF calcium desensitization; inhibition, % at 7.15 µM; 0.12% of 340,000 active; P19429+P45379; IANBD-labeled cardiac RTF, Ca2+ fluorescence;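 active means inhibition above the mean inhibition of all tested compounds plus 3 SD, cut at about 17% in these data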;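 further: assay run at fixed EC70 calcium of 1.6 mM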
# Active calls of the source: *; i = inactive; ? = inconclusive; . = no result given; + = active, no number; ! = a repeat was not active.
SMILES,CRFR2-BP ag,CRFR2-BP antag,cardiac RTF act,Myeloid diff 2,RTF Ca sens inh
CC(NC(=O)CN1CCCC1)c1ccccc1 (stereo not drawn),3,2,-6,i,-1
CCN1CCN(C(c2cccc(OC)c2OC)c2nnnn2Cc2ccco2)CC1 (stereo not drawn),0,-12,-2,i,-12
COc1ccccc1N1CCN(C(=O)c2cc(-c3ccccc3)on2)CC1,-1,-19,5,i,-12
Cc1ccc(C2C(C#N)=C(N)SC(N)=C2C#N)c(C)c1,133*,-89,81*,+,-124
CCN1CCN(Cc2c(O)ccc3c2O/C(=C\C=C\c2ccccc2OC)C3=O)CC1,74*,-61,166*,i,-150
CC1CN(CC(=O)Nc2nc(-c3ccc(Cl)cc3)cs2)CC(C)O1 (stereo not drawn),-1,15,3,+,-2
COC1=C/C(=C/c2c(N)n3nc(-c4ccc(C)cc4)sc3nc2=O)C=CC1=O,195*,-226,11,.,-8
CCS(=O)(=O)c1ccc2c(c1)N(S(C)(=O)=O)CC(C(=O)NN)O2 (stereo not drawn),0,-5,5,i,-11
O=C(OCc1nnc(-c2ccc([N+](=O)[O-])cc2)o1)C1CCN(C(=O)c2ccc(F)cc2)CC1,0,8,0,i,-2
CN1/C(=C\C=C(/C#N)C(=O)Nc2ccc(Cl)cc2)C(C)(C)c2ccccc21,141*,-193,10,i,-18
COc1ccc(C(=O)/C(C#N)=N/Nc2ccc([N+](=O)[O-])cc2)cc1,23,71*,6,?,-6
COC(=O)c1ccc(NC(=O)c2cc[n+](Cc3ccccc3)cc2)cc1,-1,3,7,i,-11
O=C(c1ccccc1)N1CCN(C(=O)c2cccnc2)CC1,0,8,-4,+,-6
Nc1nc(-c2ccc(Cl)cc2)cc(C(F)(F)F)n1,0,-20,-3,i,-2
CCOC(=O)c1c(CC(C)C)csc1NC(=O)c1ccccc1C(=O)O,-2,13,8,i,-12
CCOc1ccc(/C=C2\CCCc3c2nc2ccccc2c3C(=O)O)cc1OC,.,.,767*,i,i
CCOC(=O)C1C(=O)NC(SCC(N)=O)=C(C#N)C1c1ccccc1OCC (stereo not drawn),4,-5,38*,i,-71
CN(C)c1ncc(S(=O)(=O)c2ccc(Cl)cc2)c(-c2ccc(Cl)cc2Cl)n1,3,56*,0,i,-2
CC(C)c1nc2c(c(=O)c3ccccc3n2C)c(=O)n1CCc1ccccc1,72*,11,.,i,.
COC(=O)c1cc(C#N)c(N(C)Cc2ccccc2)nc1C,3,62*,-1,i,-6
CC(=O)Nc1ccc(S(=O)(=O)N2CCSC2c2ccc(C)cc2)cc1 (stereo not drawn),0,2,9,i,-6
CC(=O)Oc1ccccc1Cn1c(C)c(C(=O)NCc2cccc([N+](=O)[O-])c2)sc1=O,.,.,.,i,.
O=C(Nc1ccc(N2CCOCC2)cc1)Nc1ccc2nc(-c3ccco3)c(-c3ccco3)nc2c1,1,-2,-1,.,-6
CCOCCCNC(=O)Cn1nc(Cc2ccncc2)c2ccccc2c1=O,0,2,-3,i,-6
Cc1cccc(N(Cc2ccccc2)C(=O)CCl)c1,0,-4,9,i,-5
SMILES,CRFR2-BP ag,CRFR2-BP antag,cardiac RTF act,Myeloid diff 2,RTF Ca sens inh
Cc1ccc(OCCCCN(C)Cc2ccccc2)c(Br)c1,1,-40,9,+,-3
c1coc(CNC2CCCCC2)c1,-1,-5,1,i,-3
CC(C)(C)c1ccc(C(=O)CS(=O)(=O)c2ccccc2)cc1,4,77*,2,.,-21
COC(=O)c1ccccc1S(=O)(=O)N(Cc1cc2ccc(OC)cc2[nH]c1=O)CC1CCCO1 (stereo not drawn),-4,-32,-1,i,-1
Cc1ccc(S(=O)(=O)NC(C(=O)O)c2ccccc2)cc1 (stereo not drawn),133*,-176,-1,i,-7
O=C(NCc1cccnc1)c1cnn2ccccc12,0,12,0,i,-6
O=C1C(=Cc2cccs2)C(=O)c2ccccc21,0,55*,6,i,7
COc1ccc(CNC(=O)Cc2c(C(=O)O)[nH]c3ccccc23)c(OC)c1,-5,1,-1,+,1
CC(=O)N(C(C)=O)c1cccc(N(Cc2ccccc2)Cc2ccccc2)c1,-3,54*,-2,i,1
CSc1ccc(CN2CCC(C)(Oc3ccc4ccccc4c3)C2)cc1 (stereo not drawn),.,.,.,+,.
N#Cc1ccsc1NC(=O)c1ccc(Cl)c([N+](=O)[O-])c1,67*,72*,1,i,-4
CCCCN(C(=O)C1CCN(C(=O)c2ccccc2C)CC1)c1c(N)n(CCCC)c(=O)[nH]c1=O,4,-6,9,+,-13
CC(C)Cn1c(N)c(C(=O)COC(=O)c2cc(-c3ccco3)nc3ccccc23)c(=O)n(C)c1=O,4,-15,-3,+,-16
NC(=O)NC(Cc1ccccc1)C(=O)NNC(=O)COc1ccccc1Cl (stereo not drawn),1,-10,2,i,-2
CC(=O)Nc1ccc2c3c(cccc13)C(=O)N(c1ccccc1)C2=O,1,-7,4,i,-9
CCCOc1ccc(C(=O)NNC(=S)NC(C)=O)cc1,-1,-6,1,i,8
Cn1cccc1/C=C1\CC(C(C)(C)C)C/C(=C\c2cccn2C)C1=O (stereo not drawn),79*,-119,14,+,-59
CC(C)Cc1ccc(C(C)C(=O)Nc2ccc(O)cc2)cc1 (stereo not drawn),78*,-16,-4,i,5
CCOC(=O)C(=CNc1ccccc1C)C(=O)OCC,-2,5,6,i,-4
O=C(O)c1ccccc1C(=O)c1cccc2c(Br)cccc12,-5,26,-3,i,4
CCOC(=O)c1c(C)[nH]c(C(=O)/C(C#N)=C/c2ccc(OC(F)F)c(OC)c2)c1C,3,-102,7,+,-20
CC(C)NC(=O)/C(C#N)=C\c1ccc(N(C)C)o1,28,-28,64*,i,-86
O=C1/C(=C\c2ccccc2)SC(=S)N1CCC(=O)N1CCCCC1CCO (stereo not drawn),0,-6,-1,?,-3
O=[N+]([O-])c1ccc(-c2ccc(/C=N/Nc3nc(N4CCCCC4)nc(N4CCCCC4)n3)o2)cc1,69*,-114,.,+,.
O=[N+]([O-])c1ccc(COP(=O)(O)OCc2ccc([N+](=O)[O-])cc2)cc1,-2,-18,.,+!,.
COc1cc(C(=O)N(CCN(C)C)CC2CCCN(Cc3ccccc3F)C2)ccc1C (stereo not drawn),11,-2,0,i,-7
CC(=O)c1ccc(Nc2nc(=O)c3cccnc3s2)cc1,-1,14,-1,i,0
